Only some compounds are listed: those with a hit (about 13% of all), similar ones and a draw of the others.
USP17 inh = inhibitors of human USP17 deubiquitinase; A8MUK1; purified USP17, Ub-rhodamine cleavage fluorescence, 3 h; inhibition, % at 50 µM; 47,000 compounds, 6.5% hits; AID 1645855
USP10 block = blocks human USP10 ubiquitin-rhodamine cleavage | purified USP10, Ub-rhodamine fluorescence, 60 min | Q14694 | 47,000 compounds, 1.1% hits | inhibition, % at 20 µM
USP28 inh = inhibitors of human USP28 deubiquitinase; purified USP28, Ub-rhodamine cleavage fluorescence, 30 min; AID 1645857; Q96RU2; inhibition, % at 25 µM; 47,000 compounds, 3% hits
USP8 block = inhibitors of human USP8 deubiquitinase; P40818; purified USP8, Ub-rhodamine cleavage fluorescence, 30 min; inhibition, % at 20 µM; 47,000 compounds, 4.2% hits; AID 1645853
USP30 block = human USP30 deubiquitinase inhibition | 47,000 compounds, 5.3% hits | purified USP30, Ub-rhodamine cleavage fluorescence | inhibition, % at 25 µM | AID 1645860
Target sequence (Q70CQ3 whole entry, looked up): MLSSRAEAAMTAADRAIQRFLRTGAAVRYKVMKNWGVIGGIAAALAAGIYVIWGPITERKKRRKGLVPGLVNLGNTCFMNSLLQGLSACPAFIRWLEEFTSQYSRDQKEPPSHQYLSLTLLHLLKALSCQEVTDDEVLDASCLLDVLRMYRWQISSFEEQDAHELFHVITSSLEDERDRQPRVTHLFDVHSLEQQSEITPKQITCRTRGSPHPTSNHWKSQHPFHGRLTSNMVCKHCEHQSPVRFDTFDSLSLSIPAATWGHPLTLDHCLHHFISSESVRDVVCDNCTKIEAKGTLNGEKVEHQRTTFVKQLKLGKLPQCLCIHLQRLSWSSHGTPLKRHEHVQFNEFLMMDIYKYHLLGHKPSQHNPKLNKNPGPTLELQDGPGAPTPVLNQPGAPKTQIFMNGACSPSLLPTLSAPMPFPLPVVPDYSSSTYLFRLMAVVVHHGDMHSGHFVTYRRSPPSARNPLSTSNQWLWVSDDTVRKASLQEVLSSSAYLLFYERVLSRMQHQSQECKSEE
* marks the source's active call; other numbers are inactive results; . = no result shown. No stated cut-off is given here; in the data, active means inhibition above about 30%; inactive means the rest.

SMILES	USP17 inh	USP10 block	USP28 inh	USP8 block	USP30 block
CCOC(=O)c1c(C)oc2nc(CSc3ccccc3)[nH]c(=O)c12	12	-2	61*	-7	-4
COc1ccc(NC(=O)c2ccnc(Nc3cccc(OC)c3)c2)cc1	32*	-4	11	5	7
O=C(Cn1c(=O)c2ccccc2n(CC(=O)Nc2ccc(Br)cc2)c1=O)NCc1ccco1	31*	23	15	44*	21
COc1cc(-c2nnc(CSc3ccc(C(F)(F)F)cn3)o2)cc(OC)c1OC	27	-6	13	5	38*
Cc1ccccc1-c1noc2ncnc(NCc3ccco3)c12	0	2	7	0	6
CC1CCCN(CC2CCN(S(=O)(=O)c3ccc(C#N)cc3)CC2)C1 (stereo unspecified)	0	1	-17	-1	12
Cc1ccc(C(=O)CCC(=O)OCC(=O)c2ccc3[nH]c(=O)[nH]c3c2)cc1	55*	7	52*	4	34*
O=C(Nc1cccc(C(F)(F)F)c1)c1nn(C2CCS(=O)(=O)C2)c2c1CCCC2 (stereo unspecified)	10	-2	1	-1	31*
CC(=O)c1ccc(N2C(=O)[C@H]3Cc4c([nH]c5ccccc45)CN3C2=O)cc1	44*	19	7	28	10
CC(=O)C1=C(C)Nc2nc3ccccc3n2C1c1cccs1 (stereo unspecified)	38*	0	22	-1	49*
Cc1cc(NC(=O)c2oc3c(F)cccc3c2C)no1	-7	-5	-27	6	-135
Cc1nc(N2CCN(C/C=C/c3ccccc3)CC2)c2oc3ccccc3c2n1	20	7	-6	-4	0
CN(C)S(=O)(=O)c1ccc(C(=O)Nc2cccc(C(=O)N3CCOCC3)c2)cc1	.	0	-15	-1	-16
O=C(NCCN1CCCCC1)c1[nH]nc2c1COc1ccccc1-2	9	0	10	20	22
CCc1nc2ccc(C(=O)Nc3nc(-c4ccc5c(c4)CCN5S(=O)(=O)c4ccccc4)c(C)s3)cc2nc1CC	32*	1	15	23	-4
CNC(=O)C1Cn2ccnc2C2(CCN(C(=O)NC3CCCC3)CC2)O1 (stereo unspecified)	0	0	1	-43	6
O=C(NCc1c(-c2ccccc2)nc2n1CCS2)C1CC1	15	0	7	0	14
CCOc1ccccc1-c1nc(-c2cn(Cc3ccc(F)cc3)nn2)no1	64*	9	-1	0	58*
Cc1[nH]n2c(=O)c(Cl)c(-c3ccccc3)nc2c1-c1ccccc1	5	33*	14	-219	11
Cc1nnc(NCc2cccnc2)c2c1nnn2Cc1ccccc1Cl	-2	7	18	-25	60*
O=C(COc1ccccc1-c1nnc(-c2ccccc2)o1)NCc1ccc2c(c1)OCO2	29	-3	7	21	10
O=C(Nc1ccc2c(c1)OCO2)c1cc(-c2cccnc2)n(-c2ccccc2)n1	30*	8	79*	22	24
CNC(=O)[C@@]12CCCN(c3ncccn3)[C@@H]1CN(Cc1ccc(Cl)cc1)C2	-10	-1	0	-7	14
OCCNCCNc1ncnc2c1cnn2-c1cccc(Cl)c1	-16	-1	-6	0	-20
CC(=O)c1ccc(NC(=O)CN(CC(=O)Nc2ccc(C(C)=O)cc2)S(=O)(=O)c2ccc(C)cc2C)cc1	32*	-1	-3	-3	-39
SMILES	USP17 inh	USP10 block	USP28 inh	USP8 block	USP30 block
O=C(CN1CCc2ccccc21)Nc1cc(C(=O)O)ccc1O	6	0	2	49*	-12
CCOC(=O)C1CCN(C(c2ccco2)c2sc3ncnn3c2O)CC1 (stereo unspecified)	-30	-5	-40	-3	-48
CCN(C(=O)Cn1c2ncccc2c(=O)n1-c1ccccc1)c1cccc(C)c1	25	8	14	9	23
O=C(OCC(=O)N1CCCCCC1)c1ccc2[nH]c3c(c2c1)CCCC3	15	-3	-6	-2	-37
CCn1c(SCC(=O)c2c(N)n(CC(C)C)c(=O)n(C)c2=O)nnc1-c1ccccc1	58*	19	-9	14	-3
COc1ccc(Cl)cc1C(=O)CN1C(=O)COc2cc(C(=O)N3CCN(CCO)CC3)ccc21	-9	-6	-6	-8	-1
COc1cc(CNC(=O)c2cnc(N3CCCCC3)nc2C)cc(OC)c1OC	4	1	8	2	13
Cc1cc(NC(=O)CSc2nnc(-c3cccc(Cl)c3)o2)no1	49*	-1	3	2	13
COc1ccc(CC(=O)NCCc2cn3ccc(C)cc3n2)cc1	0	-2	4	-2	19
Cc1nc(C2CN(Cc3csc(C4CCCC4)n3)CCO2)n[nH]1 (stereo unspecified)	6	1	3	19	7
Cc1nc(-c2cccc(S(=O)(=O)Nc3ccccc3Cl)c2)no1	0	5	-4	4	-14
O=C(NCCc1ccccc1)C1CCCN(S(=O)(=O)N2CCC3(CC2)OCCO3)C1 (stereo unspecified)	5	2	-5	5	11
CCN(CC)CCNC(=O)c1ccc2nnc(C3CN(c4ncccn4)CCN3C)n2c1 (stereo unspecified)	1	-1	0	-25	7
Cc1cc(Br)c2nc(-c3cccc(C(F)(F)F)c3)oc(=O)c2c1	15	3	5	4	13
O=C(CCc1nnc2n(Cc3ccccc3)c(=O)c3ccccc3n12)NCc1ccc2c(c1)OCO2	39*	44*	2	39*	14
COc1ccc(-c2nnc(SC(C(=O)c3ccccc3)c3ccccc3)o2)cc1 (stereo unspecified)	29	7	10	8	-12
O=c1sc2ccccc2c(=O)n1Cc1cccc(C(F)(F)F)c1	2	4	83*	0	1
Cc1ccc2c(Sc3ccc(Cl)cc3)c(C(=O)N3CCC4(CC3)OCCO4)[nH]c2c1	14	7	32*	1	19
Cc1c(C(=O)N2CCOCC2)nnn1-c1cccc2c1CCN(C)C2	2	-4	-6	-10	-19

Source: PubChem BioAssay
